Active and inactive are the calls of the source.

One assay concerns the target Albumin (Bos taurus) (UniProt P02769). Description: bovine serum albumin binders on microarray, profiling panel, artefact control for SMM control protein annotation, biochemical, small-molecule microarray, Alexa647 label, 635/667 nm fluorescence (AID 1118).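 Further: score merges 667 nm emission intensity and signal-to-noise per printed compound spot.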 The conditions noted are these: BSA-A647 binding, fluorescence 635 nm, higher = more signal.
Assay [1] is described as follows: small-molecule microarray binders of probe aXIP, primary screen, biochemical, NeuroSMM set, 635/667 nm fluorescence (AID 1119).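 Further: probe is the protein aXip251-270 applied at 1 µg/mL to compound-printed slides; binding of probe to printed compounds measured as 667 nm fluorescence plus signal to noise.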 The conditions noted are these: higher = more signal, called active from +8 up or from −8 down.
A short description of assay [2]: small-molecule binders of probe aNOTCH3, primary screen, biochemical, small-molecule microarray, 635/667 nm fluorescence (AID 1120).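 Further: probe is a biotin-tagged antibody raised against NOTCH3 rather than NOTCH3 protein; score merges spot fluorescence near 667 nm with spot signal to noise.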 The settings on record: higher = more signal.
The nature of assay [3]: small-molecule binders of probe aNOTCH2, primary screen, biochemical, small-molecule microarray, 635/667 nm fluorescence (AID 1121).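 Further: score merges feature fluorescence read at 667 nm with its signal to noise.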 The conditions noted are these: higher = more signal.
Assay [4] concerns the target Carbonic anhydrase 2 (Homo sapiens) (UniProt P00918). The assay is described as follows: CAII small-molecule binders, profiling panel, biochemical, small-molecule microarray, Alexa647-labelled CAII (AID 1122). The settings on record: CAII-A647 binding fluorescence, higher = more signal.
Assay [5] is described as follows: COS7 lysate on small-molecule microarray, probe aHis, 635 nm (AID 1123).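 Further: z-score combines 667nm fluorescence intensity with signal-to-noise per printed compound spot.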 The conditions noted are these: COS7 cell lysate, fluorescence, higher = more signal.
The nature of assay [6]: compound binding in COS7 lysate, probe aLAP1, primary screen, cell lysate, small-molecule microarray (AID 1124).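 Further: lysate comes from COS7 cells expressing LAP1 and is applied at 0.3 µg/mL; score merges spot fluorescence near 667 nm with signal-to-noise over triplicate slides.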 The settings on record: probe aLAP1, fluorescence, higher = more signal.
The test system of another assay is Sam68 (KHDRBS1). The assay is described as follows: Sam68 small-molecule binders, primary screen, biochemical, small-molecule microarray, 635 nm fluorescence (AID 1125).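 Further: score merges 667 nm channel intensity with signal to noise over triplicate slides.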 The settings on record: small-molecule microarray binding, higher = more signal.
For assay [7], the system named is Chordin-like protein 2 (CHRDL2). Description: CHRDL2 small-molecule binders, primary screen, biochemical, small-molecule microarray, 635 nm fluorescence (AID 1126).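 Further: printed compound slides probed with Chrdl2 protein at 4 µg/mL for 1 h at 4 C; score merges 667 nm emission intensity with signal to noise over three replicate slides.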 The conditions noted are these: small-molecule microarray binding, fluorescence 635 nm; higher = more signal.
Assay [8] concerns the target Concanavalin-A (Canavalia ensiformis) (UniProt P02866). Description: ConA small-molecule binders, primary screen, artefact control for SMM control protein annotation, biochemical, small-molecule microarray, Alexa647 label, 635 nm (AID 1127).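 Further: z combines 667 nm emission intensity with signal-to-noise across three replicate slides.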 The conditions noted are these: ConA-A647 binding fluorescence, higher = more signal.
The nature of assay [9]: anti-His antibody binders, primary screen, artefact control for SMM control protein annotation, biochemical, small-molecule microarray, 635 nm fluorescence (AID 1128).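 Further: score merges feature fluorescence with signal-to-noise for each printed compound spot.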 The settings on record: anti-His Alexa647 antibody binding, higher = more signal.
Assay [10] concerns Human papillomavirus type 1a E7 protein (residues 1-88). The assay is described as follows: HPV1a E7 small-molecule binders, primary screen, biochemical, small-molecule microarray, residues 1-88, 635 nm (AID 1129). The settings on record: small-molecule microarray binding, fluorescence 635 nm; higher = more signal.
Assay [11] concerns the target Focal adhesion kinase 1 (Homo sapiens) (UniProt Q05397). Description: small-molecule microarray binders of FAK, primary screen, biochemical, 635/667 nm fluorescence, BSA, DTT (AID 1130).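 Further: composite of spot emission at 667 nm and signal to noise over triplicate slides.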 The conditions noted are these: PTK2 binding, 635 nm fluorescence, higher = more signal.
For assay [12], the system named is Fibrinogen (Alexa647-labelled). Description: fibrinogen binders on compound microarrays, profiling panel, artefact control for SMM control-protein annotation, biochemical, small-molecule microarray, 635/667 nm fluorescence (AID 1131).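 Further: z-score merges 667 nm fluorescence with per-spot signal-to-noise over triplicate slides.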 The settings on record: fibrinogen-A647 binding fluorescence, higher = more signal.
Assay [13] addresses Follistatin (Homo sapiens) (UniProt P19883). Description: follistatin binders on small-molecule microarrays, primary screen, biochemical, small-molecule microarray, 635/667 nm fluorescence (AID 1132). The conditions noted are these: FST binding, 635 nm fluorescence, higher = more signal.
The target of assay [14] is Fibroblast growth factor 2 (Homo sapiens) (UniProt P09038). The assay is described as follows: FGF2 binders on small-molecule microarrays, primary screen, biochemical, small-molecule microarray, 635/667 nm fluorescence (AID 1133). The settings on record: small-molecule microarray binding, FGF2, fluorescence 635/667; higher = more signal.
The nature of assay [15]: mitochondrial membrane potential change in A549 cells, profiling panel, cell-based, JC-1 fluorescence, basal, 24 h, 100 nL (AID 1138).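 Further: A549 lung adenocarcinoma cells under basal conditions with no added stimulus; test concentration not given here.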 The conditions noted are these: higher = more signal.
In another assay the test system is Lefty1. Description: Lefty1 binders on small-molecule microarrays, primary screen, biochemical, small-molecule microarray, 635/667 nm fluorescence (AID 1139). The conditions noted are these: small-molecule microarray binding, fluorescence 635/667; higher = more signal.
The test system of assay [16] is wheat germ agglutinin (Triticum aestivum), Alexa647-labelled. Description: wheat germ agglutinin binders on compound microarrays, profiling panel, artefact control for SMM control-protein annotation, biochemical, small-molecule microarray, 635/667 nm fluorescence (AID 1140).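 Further: score merges 667 nm feature emission with signal to noise over triplicate slides.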 The settings on record: WGA-A647 binding, 635 nm fluorescence, higher = more signal.
In assay [17] the target is Luciferin 4-monooxygenase (Photinus pyralis) (UniProt P08659). Description: firefly luciferase enzyme inhibitors, primary screen, biochemical, luminescence, purified enzyme, 2006 set (AID 1141).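 Further: cell-free assay with purified firefly luciferase at 100 ng per well in PBS; test concentration not given here.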 The settings on record: SteadyGlo luminescence, 30 min, higher = more signal, called active from +8 up or from −8 down.
Chain of Luciferin 4-monooxygenase (Photinus pyralis) (P08659 whole entry, looked up): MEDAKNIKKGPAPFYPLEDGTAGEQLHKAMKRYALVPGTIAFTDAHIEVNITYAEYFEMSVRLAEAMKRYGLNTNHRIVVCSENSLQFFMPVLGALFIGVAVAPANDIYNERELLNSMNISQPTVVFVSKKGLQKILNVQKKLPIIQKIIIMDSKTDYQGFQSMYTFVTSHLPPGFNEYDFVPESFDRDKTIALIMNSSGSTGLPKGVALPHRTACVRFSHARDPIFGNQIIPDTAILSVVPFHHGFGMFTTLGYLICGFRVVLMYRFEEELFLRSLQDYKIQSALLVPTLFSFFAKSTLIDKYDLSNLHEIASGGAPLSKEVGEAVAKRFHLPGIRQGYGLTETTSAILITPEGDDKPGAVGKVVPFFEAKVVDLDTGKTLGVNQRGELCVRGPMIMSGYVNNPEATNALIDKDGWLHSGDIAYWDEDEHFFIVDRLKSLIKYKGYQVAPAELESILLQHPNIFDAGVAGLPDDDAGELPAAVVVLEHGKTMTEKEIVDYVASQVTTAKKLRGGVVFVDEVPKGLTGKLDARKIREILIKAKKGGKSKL

Chain of Focal adhesion kinase 1 (Homo sapiens) (Q05397 whole entry, looked up): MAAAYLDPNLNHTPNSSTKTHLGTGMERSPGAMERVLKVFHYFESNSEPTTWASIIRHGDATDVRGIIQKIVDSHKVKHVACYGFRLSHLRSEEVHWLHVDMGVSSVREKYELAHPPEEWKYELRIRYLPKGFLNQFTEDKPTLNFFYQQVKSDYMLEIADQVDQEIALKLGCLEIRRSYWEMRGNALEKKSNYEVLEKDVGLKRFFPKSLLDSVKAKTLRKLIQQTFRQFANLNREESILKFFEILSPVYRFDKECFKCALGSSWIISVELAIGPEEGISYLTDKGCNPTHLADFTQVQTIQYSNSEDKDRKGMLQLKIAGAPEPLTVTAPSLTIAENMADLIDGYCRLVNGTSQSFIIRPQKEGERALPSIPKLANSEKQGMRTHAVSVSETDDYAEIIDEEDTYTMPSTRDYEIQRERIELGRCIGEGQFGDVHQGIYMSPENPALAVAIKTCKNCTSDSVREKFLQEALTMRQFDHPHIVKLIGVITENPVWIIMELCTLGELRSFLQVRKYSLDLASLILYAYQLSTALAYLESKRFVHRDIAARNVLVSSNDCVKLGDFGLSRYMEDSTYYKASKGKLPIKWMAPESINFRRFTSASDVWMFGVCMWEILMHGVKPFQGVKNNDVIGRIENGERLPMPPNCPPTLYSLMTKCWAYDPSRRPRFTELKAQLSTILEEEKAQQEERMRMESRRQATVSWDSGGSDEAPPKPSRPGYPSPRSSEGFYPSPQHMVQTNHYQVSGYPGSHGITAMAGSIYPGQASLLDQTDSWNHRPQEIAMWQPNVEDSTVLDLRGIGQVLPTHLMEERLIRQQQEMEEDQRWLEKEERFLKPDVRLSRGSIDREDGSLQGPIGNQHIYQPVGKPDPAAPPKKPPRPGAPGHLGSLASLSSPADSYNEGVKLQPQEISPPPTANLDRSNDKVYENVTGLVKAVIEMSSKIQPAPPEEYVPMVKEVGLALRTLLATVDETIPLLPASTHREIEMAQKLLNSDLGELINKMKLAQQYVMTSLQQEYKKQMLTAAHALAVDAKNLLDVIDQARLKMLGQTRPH
Chain of Albumin (Bos taurus) (P02769 whole entry, looked up): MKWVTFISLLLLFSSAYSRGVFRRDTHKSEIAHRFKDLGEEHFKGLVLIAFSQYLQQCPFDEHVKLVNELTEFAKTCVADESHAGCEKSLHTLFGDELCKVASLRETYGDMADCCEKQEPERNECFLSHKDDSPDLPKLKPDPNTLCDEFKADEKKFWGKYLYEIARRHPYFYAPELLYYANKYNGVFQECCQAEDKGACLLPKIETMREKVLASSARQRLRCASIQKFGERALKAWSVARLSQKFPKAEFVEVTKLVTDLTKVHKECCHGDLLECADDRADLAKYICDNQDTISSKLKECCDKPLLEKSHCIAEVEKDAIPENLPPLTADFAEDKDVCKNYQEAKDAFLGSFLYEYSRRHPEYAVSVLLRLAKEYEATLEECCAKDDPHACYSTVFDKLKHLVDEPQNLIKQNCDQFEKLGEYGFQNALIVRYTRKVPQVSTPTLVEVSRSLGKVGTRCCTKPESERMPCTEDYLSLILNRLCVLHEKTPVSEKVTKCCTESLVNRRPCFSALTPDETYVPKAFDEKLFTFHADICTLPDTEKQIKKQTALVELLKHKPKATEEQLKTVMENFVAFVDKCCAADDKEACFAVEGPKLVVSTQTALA
Chain of Follistatin (Homo sapiens) (P19883 whole entry, looked up): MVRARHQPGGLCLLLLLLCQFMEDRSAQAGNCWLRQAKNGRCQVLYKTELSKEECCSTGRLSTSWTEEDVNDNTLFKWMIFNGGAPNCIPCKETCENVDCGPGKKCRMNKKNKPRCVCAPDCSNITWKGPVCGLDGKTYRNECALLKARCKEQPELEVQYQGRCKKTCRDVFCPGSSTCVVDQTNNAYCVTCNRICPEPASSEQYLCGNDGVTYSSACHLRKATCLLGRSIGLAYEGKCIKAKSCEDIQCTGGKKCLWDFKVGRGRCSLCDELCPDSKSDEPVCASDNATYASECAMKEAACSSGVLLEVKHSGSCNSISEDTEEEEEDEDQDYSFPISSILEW
Chain of Concanavalin-A (Canavalia ensiformis) (P02866 whole entry, looked up): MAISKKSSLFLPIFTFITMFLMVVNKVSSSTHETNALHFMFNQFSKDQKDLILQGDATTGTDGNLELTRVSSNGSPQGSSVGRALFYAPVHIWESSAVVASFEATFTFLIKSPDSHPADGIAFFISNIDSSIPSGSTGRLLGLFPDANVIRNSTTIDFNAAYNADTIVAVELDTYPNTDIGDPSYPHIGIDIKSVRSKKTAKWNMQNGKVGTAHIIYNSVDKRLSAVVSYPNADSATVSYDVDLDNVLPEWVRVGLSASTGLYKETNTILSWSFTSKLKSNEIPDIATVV
Chain of Fibroblast growth factor 2 (Homo sapiens) (P09038 whole entry, looked up): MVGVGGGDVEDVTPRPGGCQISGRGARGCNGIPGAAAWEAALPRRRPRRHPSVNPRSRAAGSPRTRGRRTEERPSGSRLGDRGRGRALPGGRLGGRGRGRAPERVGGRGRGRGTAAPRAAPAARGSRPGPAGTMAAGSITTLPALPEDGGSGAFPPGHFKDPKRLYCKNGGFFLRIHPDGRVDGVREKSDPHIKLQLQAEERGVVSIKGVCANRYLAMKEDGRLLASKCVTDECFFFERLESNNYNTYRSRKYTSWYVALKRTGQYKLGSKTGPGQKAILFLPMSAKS

In the case of `COC(=O)C1=CC(CCCO)=CC(C2CC2)N(Cc2sc3ccccc3c2Cl)C=C1C(=O)OC` (stereo not given), the composite z-score with Albumin (Bos taurus) is 0.932; in assay [2], 0.224; in assay [3] it was -0.0209; in [4], 0.817; in assay [5], 1.55; in assay [6], 1.01. For the same compound, the composite z-score was 1.3 in the assay on Sam68 (KHDRBS1); -0.236 in [7]; 0.949 in assay [8]; 3.11 in assay [9]; 1.25 in assay [10]; 1.31 in assay [11]. For the same compound, the composite z-score in [12] worked out at 1.04; in assay [13] it was 0.939; in assay [14], 0.0634; with Lefty1, 0.222; in assay [16], 0.728. In assay [1], the composite Z-score is 0.408 (inactive). Further, the z-score in [15] is 1.14; in assay [17], -0.96 (inactive).

Regarding `O=C1OCCC/C=C\[C@H]2OC34C=CCN(Cn5nnc6ccccc65)C(=O)[C@H]3N(CCCCCO)C(=O)[C@@H]4C12` (stereo not given in full), the composite z-score with Albumin (Bos taurus) was 0.743; in assay [2], -0.267; in assay [3], -0.14; in assay [4], 0.881; in assay [5] it was 0.0505; in assay [6] it was -0.477. Moreover, the composite z-score with Sam68 (KHDRBS1) is -0.445; in assay [7], -0.977; in assay [8], -0.702; in [9], 0.123; in [10] it was -0.654; in [11] it was -0.43. The composite z-score in [12] was -1.02; in assay [13], -0.31; in [14], -1.16; in the assay on Lefty1 it was -0.204; in assay [16], -1.03. Besides, the composite Z-score in assay [1] was -0.263 (inactive). Further, the z-score was 0.248 in assay [15] and 0.786 (inactive) in [17].

Consider `N#Cc1ccc(NN2C(C(O)c3cccs3)C=CC3C(=O)N(c4ccccc4)C(=O)C32)cc1` (stereo not given), for which the composite z-score with Albumin (Bos taurus) was 0.536; in [2], 0.144; in [3], -0.0136; in [4] it was 0.817; in assay [5] it was 2.28; in assay [6], 0.672. Further, the composite z-score in the assay on Sam68 (KHDRBS1) is 1.01; in assay [7], -0.0869; in [8], 1.02; in assay [9], -0.272; in [10] it was 0.685; in assay [11], 0.421. Also, the composite z-score was 0.71 in assay [12]; 0.556 in [13]; -0.216 in [14]; -0.257 in the assay with Lefty1; 0.578 in [16]. Further, in assay [1], the composite Z-score is 0.388 (inactive). Further, the values for the z-score in [15] and in assay [17] were 0.989 and -0.589 (inactive), respectively.

On to `COCCOC(=O)N1C(=O)[C@@]2(c3cc(C#CCNC(N)=O)ccc31)[C@H](C(=O)N1CCc3cc(OC)c(OC)cc3C1)[C@H]1C(=O)O[C@H](c3ccccc3)[C@H](c3ccccc3)N1[C@@H]2c1ccc(OCCO)cc1`, for which the composite z-score with Albumin (Bos taurus) is -0.717; in assay [2] it was 0.289; in assay [3], -0.186; in [4] it was 0.225; in [5] it was 0.423; in assay [6], 0.406. In addition, the composite z-score in the assay with Sam68 (KHDRBS1) is 0.398; in assay [7], 0.286; in assay [8] it was 1.09; in [9], 0.101; in [10], 0.158; in assay [11], -0.0354. For the same compound, the composite z-score in assay [12] worked out at 0.108; in [13] it was 1.3; in [14], 1.41; with Lefty1, 0.881; in assay [16] it was 0.385. Moreover, in assay [1], the composite Z-score was 0.202 (inactive). For the same compound, the z-score is -1.49 in assay [15] and -0.553 (inactive) in [17].

In the case of `COC(=O)[C@@]1(Cc2ccccc2)[C@H]2c3cc(C(=O)N(C)C)n(Cc4cc(C)n(C)n4)c3C[C@H]2CN1C(=O)c1ccccc1`, the composite z-score with Albumin (Bos taurus) turned out to be 1; in assay [2], 0.718; in assay [3], 0.258; in [4], 0.931; in [5], 2.63; in assay [6], 0.993. In addition, the composite z-score with Sam68 (KHDRBS1) was 0.812; in assay [7], -0.979; in assay [8] it was 0.711; in assay [9] it was 1.95; in assay [10] it was 1.13; in assay [11], 0.57. For the same compound, the composite z-score was -0.103 in [12]; 0.229 in [13]; -0.768 in [14]; -0.169 in the assay on Lefty1; 0.889 in [16]. Besides, the composite Z-score in [1] was -0.138 (inactive). For the same compound, the z-score in assay [15] is -0.127; in assay [17] it was 0.887 (inactive).

Values taken from PubChem BioAssay.
